Screening results deposited in PubChem BioAssay by several laboratories.
In the library only some 1.5% were active in any assay of this set; here they are far more common.
PrPC TRFRET = inhibitors of human cell surface prion protein PrPC, primary screen, cell-based, TR-FRET; inhibition, % at 13.8 µM; Major prion protein (Homo sapiens), P04156; TR-FRET read-out; hit rate 0.43% among 370,000; in the data active means inhibition above about 24%; further: 0% = median of the test wells and 100% = reference compound wells
BH1578 lux ind = inducers of Vibrio cholerae quorum light production without autoinducers, primary screen, BH1578 luxS cqsA deficient, single point | V. cholerae BH1578 lux reporter, luminescence, 6 h | AID 588436, 2011 | activation, % at 18.7 µM | hit rate 0.16% among 350,000; in the data active means activation mostly above about 9.7%, no sharp cut-off
CCHF vOTU inh = CCHFV vOTU protease inhibitors, primary screen, biochemical, Pep-AMC substrate, fluorescence | Crimean-Congo hemorrhagic fever virus L polyprotein viral ovarian tumor (vOTU) protease … | inhibition, % at 11.5 µM | hit rate 0.55% among 370,000 | AID 651958, 2012; in the data active means inhibition above about 30%; further: 0% = vehicle wells with enzyme and 100% = no enzyme wells
DUSP3 inh = VHR1 phosphatase inhibitors, primary screen, biochemical, absorbance, uHTS | recombinant VHR phosphatase, pNPP absorbance | inhibition, % at 13.3 µM | hit rate 0.52% among 290,000; in the data active means inhibition above about 50%
PriA SSB inh = inhibitors of Klebsiella pneumoniae PriA binding to SSB C-terminal tail, primary screen, biochemical, AlphaScreen; PriA–SSB C-terminal tail interaction (Klebsiella pneumoniae); hit rate 0.6% among 430,000; AlphaScreen SSBct-PriA binding, biotinylated peptide; AID 1272365, 2023; inhibition, % at 33 µM; in the data active means inhibition mostly above about 37%, no sharp cut-off; inactive means mostly below about 20%;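 further: plate controls were negative control peptide for no effect and reference peptide for full effect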
TcdB GH inh = TcdB glycohydrolase inhibitors, primary screen, biochemical, single point, plate reader; TcdB glycohydrolase enzymatic assay; inhibition, % at 9.99 µM; hit rate 0.24% among 350,000; AID 652162, 2013; in the data active means inhibition above about 10%
Numbers without * were called inactive; i = inactive; x = not tested or not shown.

SMILES	PrPC TRFRET	BH1578 lux ind	CCHF vOTU inh	DUSP3 inh	PriA SSB inh	TcdB GH inh
CCN(CC)S(=O)(=O)c1ccc(N2CCOCC2)c(NC(=O)c2cc(-c3ccccn3)nc3ccccc23)c1	-3	0	8	6	3	2
COc1cccc2c1C(=N)c1c(O)c3c(c(O)c1C2=O)CC(O)(C(C)=O)CC3OC1CC(N)C(O)C(C)O1 (stereo not drawn)	x	i	x	x	85*	x
CCCS(=O)(=O)N1CCC2(CC1)CC(=O)c1ccccc1O2	x	x	x	x	4	x
COc1cc(/C=C/C(=O)OCC(=O)N(C)Cc2ccccc2)ccc1O	-4	-2	12	x	0	11*
Cc1cccn2cc(-c3cccc(NC(=O)c4c[nH]c(=O)n(Cc5ccco5)c4=O)c3)nc12	x	x	x	x	-6	x
O=[N+]([O-])c1ccc(N2CCCCC2)cc1O	x	x	x	x	74*	x
COc1ccc(CCNC(=O)c2cc(-c3ccncc3)nc3c(Cl)cccc23)cc1OC	-20	-3	22	53*	9	1
Oc1ccccc1Nc1nc(NCc2ccccc2)c2ccccc2n1	1	0	17	13	50*	2
O=C(O)CCCC(=O)Nc1ccc(OCc2nc3ccccc3s2)cc1	-1	-2	5	57*	-7	0
CS(=O)(=O)N(CC(=O)N1CCCCC1)Cc1ccccc1	-5	-1	-4	-15	59*	1
O=C(CCc1nc2ccccc2[nH]1)Nc1ccccc1	0	i	17	-4	-12	x
Nc1nc(-c2ccccn2)ns1	x	x	x	x	19	x
O=C(Nc1ccc(Cl)c(Cl)c1)c1ccc(Cn2cc(Cl)cn2)cc1	6	i	17	-21	-28	1
O=S1(=O)N=C(NN=Cc2cccs2)c2ccccc21	x	x	x	x	55*	x
Nc1c(C(=O)Nc2ccc3c(c2)OCCO3)nnn1CCc1ccccc1	11	0	2	12	-4	1
CCN1CCCc2cc(CCNC(=O)c3ccccc3C(F)(F)F)ccc21	x	x	x	x	59*	x
Cc1cccc2sc(N(CCCN(C)C)C(=O)c3ccc(Cl)s3)nc12	6	0	4	-8	-1	-7
COc1ccc(CCNC(=O)CN2CCC(COCc3ccc(F)cc3)CC2)cc1OC	x	x	x	x	-15	x
COc1ccnc(CSC(N)=Nc2ccccc2OC)c1	-12	-8	5	8	40*	x
CC/C(=N\NC(=O)Cc1ccc(Br)cc1)c1cccs1	8	i	7	50*	x	1
COc1ccc(NC(=O)CN(C)C(=O)c2cccc(NS(=O)(=O)c3ccc(Br)cc3)c2)cc1	8	-1	22	x	-4	16*
Cc1nnc(NC(=O)CSc2nnc3c(n2)[nH]c2ccc(Br)cc23)s1	1	0	2	60*	-25	2
CN(C)C(=O)Cn1cc(S(=O)(=O)Cc2ccccc2)c2ccccc21	5	-1	1	59*	1	1
Cn1cc(C(=O)N2CCCC2)cc(NC(=O)COc2ccc(F)cc2)c1=O	x	x	x	x	-4	x
Cc1c(C)c2cccnc2c2ncccc12	x	i	x	x	99*	x
SMILES	PrPC TRFRET	BH1578 lux ind	CCHF vOTU inh	DUSP3 inh	PriA SSB inh	TcdB GH inh
O=C(Cc1ccsc1)NCC(O)(c1ccccc1)C(F)(F)F (stereo not drawn)	x	x	x	x	5	x
Cc1cccc(NC(=O)CC(=O)Nc2cccc(C)c2)c1	5	-1	-3	47	10	0
COc1ccc(C[C@](C)(O)CNC(=O)c2ccc(-c3ccccc3)cc2)cc1	x	x	x	x	-10	x
c1ccc2c(c1)[IH]c1ccccc1-2	35*	-1	-5	x	1	2
O=[N+]([O-])c1ccc(S(=O)(=O)Nc2nc3ccccc3s2)cc1	x	x	x	x	2	x
O=c1c2[nH]c3ccc(Br)cc3c2ncn1CCCn1ccnc1	-3	i	11	23	61*	x
Brc1ccc2ccc3cccnc3c2n1	x	x	x	x	33	x
CCOc1cc(CN2CCCCCC2)ccc1OC	-2	-2	-2	57*	-2	-4
NS(=O)(=O)c1ccc(NC(=S)NCc2ccc3c(c2)OCO3)cc1	-4	0	13	7	6	12*
C=CCn1cccc(C(=O)Nc2ccc(N(C)C)cc2)c1=O	-3	i	6	56*	-1	-6
Cc1ccccc1C(=O)NCCn1cc(SCC(=O)Nc2cc(C(F)(F)F)ccc2Cl)c2ccccc21	x	x	x	x	-14	x
COc1ccc(CCNC(=O)Cn2cnc(-c3ccc(C)cc3)cc2=O)cc1OC	x	x	x	x	-10	x
O=C(/C=C/c1ccc(Br)o1)/C=C/c1ccc(Br)o1	x	x	x	x	39*	x
COc1ccc(NC(=O)C2CCc3nc(C)[nH]c3C2)cn1 (stereo not drawn)	x	x	x	x	-8	x
C/C(=N\Nc1cc(N2CCOCC2)ncn1)c1ccc(O)cc1	-4	i	1	-8	x	28*
Cc1cc2nc(C)n(CCCNC(=O)Nc3ccc(C#N)cc3)c2cc1C	-7	0	-8	47	8	x
COc1ccc(NS(=O)(=O)c2cc(N=Nc3c(O)[nH]c(=O)[nH]c3=O)ccc2Cl)cc1	-39	i	-8	x	5	11*
Cc1c(N2C(=O)C3C4C=CC(C4)C3C2=O)c(=O)n(-c2ccccc2)n1C (stereo not drawn)	-1	i	-4	23	1	-1
CCCN1CCCc2cc(CCNS(=O)(=O)c3ccc(OC)cc3C)ccc21	x	x	x	x	52*	x
O=C(N[C@@H](Cc1c[nH]c2ccccc12)C(=O)O)C1CCN(S(=O)(=O)c2cccs2)CC1	5	-2	-6	-19	2	11*
O=C(CSc1nnc(-c2ccccc2Cl)o1)N1CCCCC1	-6	0	-7	2	-17	0
CCn1nc(-c2cccs2)nc2c(=O)n(C)c(=O)nc1-2	x	i	x	90*	-10	x
C[C@@H]1CN([C@H](C)CO)C(=O)c2cc(NC(=O)Nc3ccccc3)ccc2O[C@@H](C)CCCCO[C@@H]1CN(C)C(=O)Cc1ccccc1	x	x	x	x	x	1
O=C(O)c1cccc(Cn2c(Cl)c(C=NNC(=O)c3ccco3)sc2=O)c1	x	x	x	x	-4	x
CCOC(=O)N1CCN(C(c2cccc(F)c2)c2c(O)cc(C)n(Cc3ccco3)c2=O)CC1 (stereo not drawn)	x	x	x	x	-12	x
SMILES	PrPC TRFRET	BH1578 lux ind	CCHF vOTU inh	DUSP3 inh	PriA SSB inh	TcdB GH inh
O=C(c1ccco1)N1CCN(C(=O)C2CC(c3ccc(Cl)cc3)=NO2)CC1 (stereo not drawn)	-9	i	-1	59*	-24	x
COc1ccc(S(=O)(=O)Nc2nc(CCC(=O)N3CCN(c4ccccn4)CC3)cs2)cc1	x	x	x	x	3	x
Cc1nc2nc[nH]n2c(=O)c1CCC(=O)O	x	x	x	x	-5	x
CCC(NC(=O)c1ccccc1NC(=O)c1ccc(OC)cc1)C(=O)N1CCCC1 (stereo not drawn)	-4	0	-6	12	-6	1
COc1ccc(-c2nnc(NC(=O)/C=C/c3cccs3)o2)cc1	x	x	x	x	-8	x
CC(C)CNC(=O)COc1ncnc2ccccc12	0	1	-7	43	-9	x
Cc1nc(N2CCN(C)CC2)c2c(C)c(C(=O)Nc3ccc(F)cc3)sc2n1	-19	i	15	55*	-17	x
